Rows were chosen to be rich in hits. Some 1.2% of all compounds tested hit in one or more screens of this group.
Mtb UGM inh: M. tuberculosis UGM enzyme inhibitors, primary screen, biochemical, fluorescence polarization, single point | purified UGM, fluorescence polarization probe displacement | AID 504406, 2011 | UDP-galactopyranose mutase (Mycobacterium tuberculosis (strain ATCC 25618 / H37Rv)), … | inhibition, % at 10 µM | actives 0.06% (n = 320,000); in the data active means inhibition above about 10%, passing the limit was not always enough; inconclusive means no clear call, values can overlap the other calls
CCHF vOTU inh: CCHFV vOTU protease inhibitors, primary screen, biochemical, Pep-AMC substrate, fluorescence | Crimean-Congo hemorrhagic fever virus L polyprotein viral ovarian tumor (vOTU) protease … | actives 0.55% (n = 370,000) | inhibition, % at 11.5 µM | AID 651958, 2012; in the data active means inhibition above about 30%; further: 0% = vehicle wells with enzyme and 100% = no enzyme wells
RecA intein inh: Mtb RecA intein splicing inhibitors, primary screen, biochemical, fluorescence, HTS; Protein RecA (Mycobacterium tuberculosis (strain ATCC 25618 / H37Rv)), P9WHJ3; cell-free RecA intein splicing; inhibition, % (concentration not given with the values); actives 0.75% (n = 290,000); in the data active means inhibition above about 30%; inconclusive means no clear call, values can overlap the other calls;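 further: 0% = vehicle wells and 100% = reference inhibitor control wells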
Rv3671c inh: Rv3671c serine protease inhibitors, primary screen, biochemical, fluorescence polarization, M. tuberculosis H37Rv. AID 2606, 2010. P9WHR9. actives 0.048% (n = 320,000). inhibition, % at 5.96 µM; in the data active means inhibition above about 38%;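 further: extracellular domain of Rv3671c used as enzyme; 0% = enzyme with DMSO and 100% = no enzyme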
Mtb betalactam: beta-lactam sensitization of Mtb H37Rv, H37Rv. M. tuberculosis H37Rv growth with meropenem, percent inhibition. inhibition, % at 25 µM. actives 0.27% (n = 330,000). AID 434955, 2010;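 further: growth measured after seven days incubation then overnight dye step; 0% = bacteria only wells and 100% = bacteria with antibiotic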
GFP chromophore: counter-screen: blocks GFP chromophore formation, dose response, counter-screen, biochemical, fluorescence, homogeneous; shares compounds with RecA intein inh; cell-free GFP chromophore formation; EC50, µM; actives 83% (n = 2,100)
* marks the source's active call; other numbers are inactive results; ? = inconclusive; . = no result given. Unless noted, how the calls were made is not given here.

SMILES	Mtb UGM inh	CCHF vOTU inh	RecA intein inh	Rv3671c inh	Mtb betalactam	GFP chromophore
CCCCCCCCCCC[N+](C)(C)CC/C=C1/c2ccccc2Sc2ccc(Cl)cc21	-3.8	.	63.3*	2.9	100.1	9.48*
Cc1ccc(C)c(C(=O)Cn2ncc(Cl)c(Cl)c2=O)c1	3.0	-3.2	19.2	-7.9	97.6	.
COc1cc(-c2nnc(SCC(=O)N3C(C)CCCC3C)o2)cc(OC)c1OC (stereo unspecified)	.	0.3	.	.	.	.
O=[N+]([O-])c1c(NCc2ccco2)ccc2nonc12	-0.9	9.8	42.4*	5.1	-6.4	19.7*
CC(NC(=O)/C(C#N)=C/c1ccc(Cl)c([N+](=O)[O-])c1)c1ccccc1 (stereo unspecified)	-0.1	6.0	62.2*	-10.1	81.3	13.7*
CC(C)(C)OC(=O)N1CCC(C(=O)Nc2cccc(C(=O)NCCCc3ccccc3)c2)CC1	.	12.3	.	.	.	.
COCCCN1C(=O)C(CC(=O)NCCN2CCOCC2)CC(C(=O)N2CCCCCC2)=C1C (stereo unspecified)	.	-4.7	.	.	.	.
O=C(Oc1ccc(N2C(=O)CCC2=O)cc1)c1ccco1	-4.7	-0.5	30.5*	0.7	-9.2	0.606*
O=C(Nc1ccc2c(c1)Cc1ccccc1-2)NC1CCCCN(Cc2cccc(Cl)c2)C1=O (stereo unspecified)	.	5.7	.	.	.	.
Oc1ccc(O)c2c1C1c3ccccc3C2c2ccccc21	1.5	.	43.8*	8.3	-0.9	10.1*
COc1ccccc1C(NC(C)=O)c1c(O)ccc2ccc(O)cc12 (stereo unspecified)	1.3	-4.3	78.7*	0.4	30.8	5.15*
O=C(NC1CCCCC1)c1ccc(CS(=O)Cc2ccccc2Cl)o1 (stereo unspecified)	1.0	7.1	-3.1	3.0	-6.0	.
N#C/C(=C\c1cc(Cl)c(OCc2ccc(Cl)cc2)c(Cl)c1)C(N)=O	-0.4	.	44.4*	-10.6	18.6	>38
COC(=O)c1cn(-c2ccc(-c3noc4c3C(=O)N(CC(=O)N3CCOCC3)CC4)cc2)nn1	.	-8.4	.	.	.	.
Cc1ccc(NC(=O)CNc2ccc(Cl)c(Cl)c2)cc1S(=O)(=O)N(C)C	0.1	10.6	16.7	-13.3	8.7	.
O=C(Nc1ccc(Cl)cc1)C(Cl)C(=O)c1ccccc1 (stereo unspecified)	1.4	-6.4	45.9*	-4.5	1.5	38.3*
O=C(CCl)N1c2ccccc2OCC1c1ccccc1 (stereo unspecified)	-1.6	12.3	80.7*	-6.5	99.0	4.47*
O=C(Nc1ccc(OC(=O)c2cccs2)cc1)c1ccco1	-3.0	-29.6	1.4	-11.0	79.7	.
CCCSc1cc(NCCOC(C)=O)c([N+](=O)[O-])c2nonc12	-0.5	-5.3	7.7	-1.4	25.7	.
COc1ccccc1N1C(=O)C2C(C(=O)c3ccccc3)=NN(c3ccccc3)C2C1=O (stereo unspecified)	-1.4	7.0	-5.7	7.3	-3.9	.
CCCCCCC(=O)n1ccc2ccc(-c3ccc4ccn(Cc5ccc(OC)cc5)c4c3)cc21	.	9.9	.	.	.	.
Cc1[nH]n(-c2ccccc2)c(=O)c1Sc1ccc(Cl)cc1	2.8	3.0	57.3*	5.0	-3.0	20*
O=C1C(C2=C(O)c3ccccc3C2=O)=Nc2ccccc21	0.7	10.8	47.4*	-10.3	-12.4	1.83*
CCc1nc(N2CCN(C(=O)CCl)CC2)c2c3c(sc2n1)CC(C)CC3 (stereo unspecified)	2.1	14.3	87.3*	-8.0	100.9	2.58*
O=C(Nc1c(-c2ccccc2)nc2ncccn12)C1CC1	.	-46.1	.	.	.	.
SMILES	Mtb UGM inh	CCHF vOTU inh	RecA intein inh	Rv3671c inh	Mtb betalactam	GFP chromophore
CCc1ccc(OCC(=O)N/N=C2\CC(=O)c3ccccc32)cc1	1.6	.	53.0*	-68.3	-13.4	8.83*
O=C(/C=C/Nc1ccccc1)c1ccccc1	0.3	29.0	1.3	3.3	-3.0	.
N#CC1=C(N)Oc2n[nH]c(-c3cccs3)c2C1c1ccco1 (stereo unspecified)	-0.4	-6.4	82.7*	-57.0	-0.2	18.4*
C/C(=N\NC(=O)c1cc(O)ccc1O)c1cccc(NC(=O)c2ccc(Cl)cc2)c1	1.5	5.6	-5.3	-3.2	2.5	.
C/C(CC(=O)Nc1ccc(Cl)cn1)=N\NC(=O)Cc1cccs1	3.3	0.4	62.4*	-4.9	-2.3	37*
CCC1=Nc2cc(C(=O)NCCN3CCCC3)ccc2Sc2ccccc21	-1.0	13.9	37.5*	-2.0	-2.3	>38
O=C(NC(=S)NNC(=O)c1ccccc1O)c1ccco1	2.5	-13.0	36.3*	24.8	-2.4	>38
Cn1c(-c2ccccc2)c(C(=O)CCl)c2ccccc21	.	-0.8	41.9*	.	.	14.2*
CN1CCN(C2=C(Cl)C(=O)N(c3ccc(Cl)cc3)C2=O)CC1	-0.7	.	33.4*	0.7	48.7	0.16*
CC(=O)N[C@H]1C[C@@H]2O[C@H](CO)CC[C@@H]2O[C@@H]1CCc1ccc(-c2ccc(F)cc2)cc1	.	3.6	.	.	.	.
O=C1/C(=C/Nc2ccc3c(c2)OCO3)CCc2ccccc21	-0.8	14.0	49.0*	-5.4	91.5	3.24*
CC[N+](C)(C)CC/C=C1/c2ccccc2Sc2ccc(Cl)cc21	-1.3	-1.1	14.3	-0.7	-11.8	.
Cc1sc(NC(=O)CSC2=NCCS2)nc1-c1ccccc1	-0.1	9.8	44.5*	-13.2	66.1	>38
CN1CCN(Cc2cc(=O)oc3ccc(Cl)cc23)CC1	-1.0	-2.9	48.0*	-4.3	2.5	>38
CCCCN(C(=O)c1cccc2c(=O)c(C)c(-c3ccccc3)oc12)c1ccccc1	.	2.9	32.8*	.	.	>38
C[C@H](NC(=O)C[C@@H]1C[C@@H]2c3cc(NC(=O)C4CCC4)ccc3O[C@@H]2[C@@H](CO)O1)c1ccccc1	.	6.7	.	.	.	.
Cc1ccc2c(c1)C1C=CCC1C(C(=O)O)N2 (stereo unspecified)	0.6	.	6.3	9.6	5.8	.
CCOC(=O)Nc1ccc2c(c1)[C@@]1(CC(=O)N(CC(C)C)C1c1ccccc1)C(=O)N2C (stereo partly specified)	.	1.3	.	.	.	.
CNc1ccc(/C=C(\CCC(=O)O)c2nc3ccccc3s2)cc1[N+](=O)[O-]	2.3	15.8	1.8	4.1	5.7	.
Cc1ccc(NC(=O)CSc2ncnc3ccccc23)cc1S(=O)(=O)N1CCCCCC1	.	12.3	31.1*	-28.5	12.3	>38
O=C(NC1CCCCN(Cc2ccc(OC(F)(F)F)cc2)C1=O)c1ccc(F)c(F)c1 (stereo unspecified)	.	14.4	.	.	.	.
COc1ccc(-n2c(SCC(=O)Nc3ccccc3-c3ccccc3)nnc2-c2ccccn2)cc1	.	14.6	.	.	.	.
CCN(CC)CCOc1ccc(/C(=C(\Cl)c2ccccc2)c2ccccc2)cc1	2.9	10.1	35.5*	4.6	99.1	17.8*
CCc1cc2c(nc1CC)CCCN2S(=O)(=O)c1ccccc1	.	1.6	.	.	.	.

Source: PubChem
